According to ChEMBL document CHEMBL3988442, “University of Dundee, Small-Polar-MMV Screening Library” (2021):
Among all 48,000 compounds or so, about 13,000 (27%) showed an effect of 50% or more. The list shows a part of the results.

Test system: Wolbachia pipientis
Assay: Anti-Wolbachia Cell-Based Screen
Assay type: functional
Set-up: scale not given: in the data most compounds retested in dose-response had high values
Conditions: 5 µM

Structure (SMILES) | Percent Effect [%]
Cc1oc(C(=O)O)cc1S(=O)(=O)Nc1ccc(Br)cc1Cl | 96.02
Cc1nc(C(=O)N2CCC3(CC2)CC(=O)N(CC2CCCO2)C3)cs1 (configuration not stated) | 9.74
Cc1cc(C(=O)N2C[C@@H]3[C@@H](C2)OCC(=O)N3CC2CC2)no1 | 15.73
CC(CC(=O)Nc1ncn(CC(=O)N2CCCCCC2)n1)C1CC1 (configuration not stated) | 14.79
O=C(O)C(F)(F)F.O=C(c1ccncc1)N1CCCC2(COCCN(c3ccccc3)C2)C1 (configuration not stated) | 3.35
CCc1n[nH]c(C2CN(C(=O)c3ccnc(C)n3)CCO2)n1 (configuration not stated) | 98.73
N#Cc1c(F)cccc1NCCCOCC1CCOCC1 | -8.528
O=S(=O)(c1cccc(F)c1)N1C[C@@H]2COC[C@]2(COCC2CC2)C1 | -1.949
CCOC(C)c1nc(CN2CCN(c3nccc(C)n3)CC2)cs1 (configuration not stated) | -8.527
O=C(NCCN1CCc2ccccc2C1)c1scnc1Cl | 7.313
Cc1ccc(CN2C[C@H](O)C[C@H]2c2nc(-c3ccc(F)cc3)no2)cc1 | -12.23
Cc1ccc(NC(=O)CNC(C)CN2CCCCC2)c(F)c1 (configuration not stated) | 7.732
O=C(NCc1c(F)cccc1Cl)c1cc(CN2CCCC(O)C2)on1 (configuration not stated) | -0.1537
Cc1cnc(C(=O)N2Cc3ncn(C)c3C(COCC(C)C)C2)cn1.O=C(O)C(F)(F)F (configuration not stated) | 101.6
CN(C)c1nc(N2CCCC2)nc2c1CCN(Cc1nccn1C)CC2.O=C(O)C(F)(F)F | 102.1
COC(C)C(=O)N(CC(N)=O)Cc1cccc(Oc2ccccc2)c1 (configuration not stated) | 2.959
O=C(O)COc1ccc(CN2CCCC(Cc3cccnc3)C2)cc1 (configuration not stated) | 125.7
CC(CC#N)NC(=O)c1cc(Br)c2c(c1)OCCO2 (configuration not stated) | 3.147
OC1(CN2CCC(Cc3ccccc3)CC2)CCC1 | -17.41
O=C(c1ccnnc1)N1CC2(CCN(c3ncccn3)C2)C1 | -3.842
CC(C)(CO)Nc1cc(-c2ccccc2)ncn1 | 83.59
CCc1c(C(=O)NCC2CCS(=O)(=O)C2)cnn1-c1ccc(C)cc1 (configuration not stated) | 0.07541
Cc1ncc(-c2ccnc(N3CC[C@H](O)C3)n2)c(-c2cccnc2)n1 | 109
Cc1noc(C)c1-c1cccc(CC2CCN(C(=O)CN)C2)n1 (configuration not stated) | 128.9
O=S(=O)(CCN1CCOC(Cn2cccn2)C1)C(F)(F)F (configuration not stated) | 8.008
O=c1cc2c(nn1CN1CCOCC1)CCC2 | 1.556

Structure (SMILES) | Percent Effect [%]
Cc1nn(C)c(C)c1C1CCCN1CCCC#N (configuration not stated) | 2.05
COc1ccc(CNC(=O)NCC(O)(c2cccs2)C2CC2)cc1 (configuration not stated) | 11.16
CCS(=O)(=O)CCn1ccc(NC(=O)CCc2cccc(C)c2)n1 | -1.723
CN(C(=O)NCCCNc1ccccn1)C1CCS(=O)(=O)C1 (configuration not stated) | -6.562
CC(=O)NC1CCN(C(=O)c2cnc(COc3ccccc3)nc2O)C1 (configuration not stated) | 1.868
CCn1ncc2c1C(COC)CN(Cc1ccc(F)cc1)C2.O=C(O)C(F)(F)F.O=C(O)C(F)(F)F (configuration not stated) | 110
CCc1nnsc1C(=O)NCCC1CCCN(C(C)C)C1 (configuration not stated) | 8.592
Cc1nc(O)c2nnn(C[C@H]3CCCN3C(=O)c3cccs3)c2n1 | 86.95
Cc1nc(C)c(CCN2CCC(Oc3ccccc3F)CC2)s1 | -50.47
COc1cccc2c1OCC(CNC(=O)Cc1c(C)nc(N)nc1C)C2 (configuration not stated) | -7.382
COCCN(CCc1ccccc1)Cc1nc2c(cnn2C)c(=O)[nH]1 | 10.98
COc1cccc(CNCc2nnc3n2CC(C(F)(F)F)CC3)c1 (configuration not stated) | -16.12
CS(=O)(=O)CCCNC1(c2ccc(Br)cc2)CCC1 | 1.327
Cn1ncnc1CNC1CCCc2cc(F)ccc21 (configuration not stated) | -3.531
Fc1ccc(-n2cccn2)c(CN2CCCCC2CCn2ccnc2)c1 (configuration not stated) | 6.266
Cc1ccccc1CNC(=O)CN1CCN(Cc2nccn2C)CC1 | 7.197
CC(C)NC(=O)N1CCC(n2ccc(C(F)(F)F)n2)CC1 | -15.91
O=C(CCC(=O)N1CCc2ccccc2C1)c1cccs1 | 11.35
CCc1ncc2c(n1)CN(C(=O)CC(C)NC(C)=O)C2 (configuration not stated) | -5.882
CN(Cc1ccc2nsnc2c1)CC1(O)CNCCOC1 (configuration not stated) | -20.02
CCc1nnc(CN(C)c2nc(C(C)C)nc3c2cnn3C)o1 | -14.59
Cc1cnn(C2CCCN(C(=O)c3cn4ccccc4n3)C2)c1 (configuration not stated) | 104.2
Cn1cc(C2(C)CN(Cc3ccc(Cl)c(F)c3)CCO2)cn1 (configuration not stated) | -1.471
Cc1nc(C(=O)N2CCC(c3nnc(Cn4ccnc4)n3C)CC2)cs1 | 92.58
CCC(=O)Nc1cccc(OCC(=O)N[C@@H]2C[C@H]3CC[C@@H]2C3)c1 | 110
Cc1nnc(CN(Cc2ccccc2Cl)C2CCCC2)o1 | -12.06

Structure (SMILES) | Percent Effect [%]
Cc1cccc(CN2CCC3(CCCN(C(=O)CN(C)C)C3)C2=O)n1 (configuration not stated) | 1.32
CS(=O)(=O)N1CCC2(CN(C(=O)c3cccnc3)C2)C1.O=C(O)C(F)(F)F | -8.829
CCN(C)S(=O)(=O)N1CCCC(c2cccc(C(=O)O)c2)C1 (configuration not stated) | 10.58
Cn1nnc2c1CCN(C(=O)C1CC1)C2COCCN1CCCC1.O=C(O)C(F)(F)F (configuration not stated) | -5.654
COCC(=O)N1CCCC2(CCN(Cc3cccc(C)n3)C2=O)C1.O=C(O)C(F)(F)F (configuration not stated) | -15.33
Cl.O=C(Nc1nc2c(s1)CNCC2)NC1CCCC1 | 156.5
COc1ccc(-c2nnc([C@H]3CCN(CC(C)(C)C)C3)o2)cc1 | 4.195
Cc1ccc2c(ccn2CCC(=O)O)c1 | -5.722
CC(C)NC(=O)N1CCCn2cnc(CN3CCCC3=O)c2C1 | 81.15
CCCc1cc(C(=O)NCCC2=CCCCC2)[nH]n1 | -0.1472
Cc1ccnn1CC(=O)N1CCN(C2CCc3ccccc3C2)CC1 (configuration not stated) | -4.494
Cc1noc(C)c1CN1CCN(c2ccnc(-c3ccccc3)n2)CC1 | 94.83
Cc1cc(Br)oc1C(=O)N1CCN(CC(N)=O)CC1 | -14.01
CNc1cccc(C2CCN(C(C)=O)CC2)n1 | 105.5
CCc1n[nH]c(C2CN(C(=O)c3ncoc3CC)CCO2)n1 (configuration not stated) | 97.1
Cc1ccnc(NC(=O)c2cncc(C3CCNCC3)n2)c1 | 117.9
O=C(CCc1cccs1)N1CCC(Nc2cccnn2)CC1 | -8.369
CN(C)C(=O)N1CC[C@H]2[C@H]1CCN2c1nncs1.O=C(O)C(F)(F)F | -1.539
CCn1cc(CN2CCCN(C(=O)c3cccn3C)CC2)cn1 | 145.7
O=C(O)C(F)(F)F.O=C(O)C(F)(F)F.c1ccc(OCc2n[nH]c3c2CN(Cc2cccs2)C3)nc1 | -9.854
Cc1noc2nc3c(c(C(=O)/N=c4\[nH]ncs4)c12)CCC3 | 123.1
CN(Cc1nc2ccccc2[nH]1)C(=O)CN(C)c1ccccc1 | -21.88
CS(=O)(=O)c1ccc(OCCNCc2cccc(Cl)c2)cc1 | 6.711
Cc1nc(CN2CCCC(N(C)Cc3cscn3)C2)no1 (configuration not stated) | 2.968
CCn1ccnc1C1CCN(C(=O)Nc2ccc(OC)cc2)CC1 | -6.796
CN1CC2(CCCN(CCOCc3ccccc3)C2)OC1=O (configuration not stated) | 96.52

Structure (SMILES) | Percent Effect [%]
CN(CC1Cc2ccccc2CN1C)c1nc(N)nc2c1CCNCC2 (configuration not stated) | -3.797
CCc1nnc2n1CCN(Cc1csc(-c3ccccc3F)n1)C2 | -7.505
COC[C@@]12CCO[C@@H]1CCN(C(=O)C1CCSCC1)C2 | -9.781
O=C(c1ccn(-c2cccc(F)c2)n1)N1CCCC(n2cccn2)C1 (configuration not stated) | 0.279
COCC(=O)Nc1ccc2c(c1)CN(C(=O)c1ccco1)CC2 | 105.1
CN(C(=O)CNCCn1cccn1)C1(C#N)CCCCC1 | -7.323
O=C(NCCCN1CCCC1)c1n[nH]c(=O)c2ccccc12 | 0.5839
O=C1CSc2ccc(C(=O)N3CCCC(n4ccnc4)C3)cc2N1 (configuration not stated) | 1.64
O=C(NCCNCc1cccc2c1OCCCO2)C1CCCC1 | -19.03
CCOc1ncccc1CNC(=O)N1CCCC1c1cc(C)no1 (configuration not stated) | 3.544
COCCCN(CCOC)Cc1nc2c(cnn2C)c(=O)[nH]1 | 93.22
Cn1cncc1-c1nnc([C@H]2CCN(Cc3cccnc3)C2)o1 | -10.77
O=C1NCCN1C1CCCN(Cc2coc(-c3cccs3)n2)C1 (configuration not stated) | 113.2
CCOc1ccc(Cl)c(C(=O)N2CCN(CC(O)CC)CC2)n1 (configuration not stated) | 92.51
Cc1cccc(I)c1C(=O)NCc1ncc[nH]1 | -11.65
CN1CCN(Cc2c(-c3ccco3)[nH]c3ncccc23)CC1 | 119.4
O=C(O)C1(Cc2ccc(F)cc2F)CCCN(Cc2ccccn2)C1 (configuration not stated) | -12.03
CCOCCC(=O)N1CCCC(c2ncc[nH]2)C1 (configuration not stated) | -13.21
Cn1nccc1-c1ncc2c(c1C(=O)O)CCN(Cc1ccncc1)C2.O=C(O)C(F)(F)F.O=C(O)C(F)(F)F | -6.643
CCCc1nc(CNc2nc(C)nc3oc(C)nc23)cs1 | -12.23
COCCOc1ccnc(-c2noc([C@@H]3CCCN3CC(C)(C)C)n2)c1 | 20.74
COCc1nc(C2CC2)nn1-c1cccc(F)c1 | -12.44
CC[C@@H](CO)NC(=O)c1cccc(CCC(C)(C)O)c1 | 0.6007
COCCN1CCO[C@@H]2CN(C(=O)Cc3ccc(F)cc3)CC[C@@H]2C1.O=C(O)C(F)(F)F | 12.24
